Several values for one entry are separate records, joined by “and”; a condition that tells them apart may be missing. Equal values may be shown once. Results filed as inconclusive are left out. Activity calls are given as the source filed them. Calls follow the shape of the dose curve; as a rule, active = well fitted cell-killing curve with a large enough effect in the repeat runs; inconclusive = weak or mixed curves; inactive = flat fitted curve, though single readings scatter.

The text below walks through data of PubChem BioAssay (Tox21).
Potency is read from the fitted curve at half-maximal effect.

The test is described as follows: qHTS assay to identify small molecule antagonists of the estrogen related receptor (ERR) signaling pathway from Tox21 library - cell viability counter screen (AID 1224834). Also: nearly all actives have a fitted effect of over 30% in size. The note with it: ERR reporter cells viability, CellTiter-Fluor, 17.5 h; series mostly up to 92.4 µM. In short, it runs like this:
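Cytotoxicity of test substances is gauged in the same ERR cells used for the antagonist screen, after 17.5 h of compound treatment at 37 C, by CellTiter-Fluor fluorescence measured after 30 min.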
A general note: qHTS replaces the single test concentration by a dilution series.
Take `C=C(c1ccc(C(=O)O)cc1)c1cc2c(cc1C)C(C)(C)CCC2(C)C`: the Potency was 54.5 µM (active). Take `Cc1cccc(C)c1NC(=O)CN1CCN(CCCC(c2ccc(F)cc2)c2ccc(F)cc2)CC1`: the Potency was 21.1 µM (active).

For the molecule `CCCCCCCCCCCCOC(=O)c1cc(O)c(O)c(O)c1`, the Potency is 60.9 µM (active) and 27.3 µM (active). `CC1=C(/C=C/C(C)=C/C=C/C(C)=C/C(=O)Nc2ccc(O)cc2)C(C)(C)CCC1`: the Potency is 28 µM (active) and 23.7 µM (active). In the case of `COCC(=O)O[C@]1(CCN(C)CCCc2nc3ccccc3[nH]2)CCc2cc(F)ccc2[C@@H]1C(C)C` it was 26.6 µM (active); in that of `O=Nc1ccc(NO)cc1`, “inactive”; in that of `CCCCCCCCCCCCCC[n+]1ccccc1`, 27.3 µM (active). As for `NC1(c2ccc(-c3nc4ccn5c(=O)[nH]nc5c4cc3-c3ccccc3)cc2)CCC1`, the Potency is 13.3 µM (active).

On to `CCc1cccc(C)c1`, for which the Potency entry was “inactive”.

Turning to `O=C(Nc1ccc(Cl)c(Cl)c1)c1cc(Cl)cc(Cl)c1O`, the Potency is 3.06 µM (active). Take `c1ccc(Nc2cccc3ccccc23)cc1`: the Potency result was “inactive”. With `CN(Cc1cc(Br)cc(Br)c1N)C1CCCCC1`, the Potency result was “inactive”. As for `CC(C)c1ccc(O)c(C(C)C)c1`, the Potency result is “inactive”.

Turning to `Clc1ccc(C(Cn2ccnc2)OCc2c(Cl)cccc2Cl)c(Cl)c1` (configuration not stated), the Potency was 29.8 µM (active). For `Clc1ccc(C(Cn2ccnc2)OCc2ccsc2Cl)c(Cl)c1` (configuration not stated), the Potency is 21.1 µM (active).

As for `CC(=O)OC(OC(C)=O)c1ccc([N+](=O)[O-])o1`, the Potency was 62.2 µM (active). The value for `O=C1NCN(c2ccccc2)C12CCN(CCCC(c1ccc(F)cc1)c1ccc(F)cc1)CC2` was 26.6 µM (active).
